# Test results reported in PubChem BioAssay (NCATS).
# Records with an inconclusive call do not appear. A number with no mark means an inactive call. Activity calls are given as the source filed them. Calls follow the shape of the dose curve; as a rule, active = well fitted cell-killing curve with a large enough effect; inconclusive = small, poorly fitted or top-dose-only effect; inactive = flat fitted curve, though single readings scatter.
# Experiment: qHTS of pediatric cancer cell lines to identify multiple opportunities for drug repurposing: Primary screen for TC32 cells (AID 1347089); also: nearly all actives have a fitted effect of over 60% in size
# Conditions: TC32 Ewing sarcoma viability, CellTiter-Glo luminescence, 48 h; series mostly up to 45.8 µM; activity change, negative = cytotoxic: at the top concentration
# Description: Drug repurposing or repositioning has been offered as a strategy for drug development in oncology programs. This approach has special potential for childhood cancers and other rare or orphan diseases, where the expected return on new drug development has been a disincentive to pharmaceuticals.
# In this project we exploit the poly-pharmacology of drugs to discover new indications via phenotypic screening of a panel of 19 well-characterized cell lines derived from solid tumors seen in children and adolescents. The goal is to identify approved drugs with previously unrecognized anticancer properties that has the potential to reveal new mechanisms and biological processes involved in carcinogenesis or drug resistance. We employed a titration-based paradigm (quantitative high-throughput screening or qHTS), where all compounds were tested at multiple concentrations for their effect on cell viability. Concentration-response curves (CRCs) were derived directly from the primary screen, and both potency and efficacy values were used to identify compounds with robust bioactivity profiles. We screened the NIH Chemical Genomics Center (NCGC) Pharmaceutical Collection (NPC) and Mechanism Interrogation Plate (MIPE) small molecule collections of approved and investigational compounds against these cell lines; and measured metabolically active cells after 48 hours of compound treatment as a proxy for cell viability.
# Assay Submitter: Nathalia J. Martinez, National Center for Advancing Translational Sciences, National Institutes of Health, Rockville, MD, USA; email: natalia.martinez@nih.gov
# [1] Shen, M et al. Quantitative high-throughput phenotypic screening of pediatric cancer cell lines identifies multiple opportunities for drug repurposing. Oncotarget 2017 Dec 19;9(4):4758-4772. PMID 29435139.
# The cells were obtained from University of North Carolina (UNC), Pediatric Preclinical Testing Program (PPT), and Coriell Institute (CI).
# qHTS cell viability assay:
# Cells were assayed in growth media at a density of 500-1,000 cells/well. Five microliters of cells were dispensed into 1,536-well, white, solid-bottom, TC-treated plates (Greiner Bio One) using a multidrop dispenser and incubated at 37 degrees C, 5% CO2, under a humidified atmosphere for 5 hours. Twenty-three nanoliters of compounds and controls (neutral control DMSO or positive control bortezomib at final concentration of 2.3 uM) were subsequently transferred by Kalypsys pintool. For primary screens, the MIPE collection was tested at 11-point dilutions (final concentrations range from 0.78 nM to 46 µM) and the NPC collection at 8-point dilutions (final concentrations range from 0.59 nM to 46 µM). Compounds tested in follow-up screens were assayed at 11-point dilutions. Cells were incubated for 48 hours, followed by addition of 3 uL of CellTiter-Glo (Promega). After a 15min incubation at room temperature, samples were analyzed for luminescence intensity using a ViewLux High-throughput CCD imager equipped with clear filters.
# % is scaled to controls: 0 for no effect and ±100 for the full control effect; potency is read from the fitted curve at half-maximal effect.
SMILES,"activity change, negative = cytotoxic",Potency
c1ccc(CN(CC2=NCCN2)c2ccccc2)cc1,3.42%,–
C[C@@H]1CCN(C(=O)[C@H](CCCN=C(N)N)NS(=O)(=O)c2cccc3c2NC[C@H](C)C3)[C@@H](C(=O)O)C1,11.4%,–
CCCc1c(OCCCCc2nn[nH]n2)ccc(C(C)=O)c1O,7.47%,–
O=C(Oc1ccccc1C(=O)O)c1ccccc1O,17%,–
CCOC(=O)c1ccc(O)cc1,9.81%,–
O=c1cc[nH]c(=S)[nH]1,0.833%,–
Cc1ccc(C(C)C)cc2c(C)ccc1-2,2.3%,–
CC(C)(C)C(=O)C(Oc1ccc(Cl)cc1)n1ccnc1 (stereo not given),9.15%,–
NC(=O)c1ncn([C@@H]2O[C@H](CO)[C@@H](O)[C@H]2O)n1,8.91%,–
CC(O)CN(CCN(CC(C)O)CC(C)O)CC(C)O (stereo not given),18.1%,–
Cc1cc(C(C#N)c2ccc(Cl)cc2)c(Cl)cc1NC(=O)c1cc(I)cc(I)c1O (stereo not given),-8.63%,–
CCN(CC)C(=O)Nc1ccc(OCC(O)CNC(C)(C)C)c(C(C)=O)c1 (stereo not given),9.8%,–
COc1cc2[nH]c(=O)[nH]c(=O)c2cc1OC,15.5%,–
CC1=C(CC(=O)O)c2cc(F)ccc2/C1=C\c1ccc(S(C)(=O)=O)cc1,-5.56%,–
O=Cc1ccccc1C=O,5.92%,–
CC[C@H]1CN2CCc3cc(OC)c(OC)cc3[C@@H]2C[C@@H]1C[C@H]1NCCc2cc(OC)c(OC)cc21,–,0.333 µM (active)
N[C@@H](CSSC[C@H](N)C(=O)O)C(=O)O,5.9% [at 0.594 µM],–
CC[C@@]1(c2ccccc2)NC(=O)N(C)C1=O,17.8%,–
CC(=O)c1ccc2c(c1)N(CCCN(C)C)c1ccccc1S2,-9.04%,–
OC[C@H]1O[C@@H](O[C@@H]2[C@@H](CO)O[C@](O)(CO)[C@H]2O)[C@H](O)[C@@H](O)[C@H]1O,4.69%,–

SMILES,"activity change, negative = cytotoxic",Potency
CC1(C)CO[C@@H](CC(=O)O)CN1,9.52%,–
CC(=O)NC(Cc1ccccc1)C(=O)O (stereo not given),1.6%,–
O=C(O)[C@@H]1CSCN1,3.23%,–
CN1CCN(C2Cc3ccccc3Sc3ccc(Cl)cc32)CC1 (stereo not given),-19.5%,–
COc1ccc2[nH]c(S(=O)Cc3ncc(C)c(OC)c3C)nc2n1 (stereo not given),19.4%,–
Cc1ncc(COP(=O)(O)O)c(C=O)c1O,4.4%,–
C#CCN(C)Cc1ccccc1,6.52%,–
C[C@]12CC[C@@H]3c4ccc(O)cc4CC[C@H]3[C@@H]1CCC2=O,-0.985%,–
O=C1N=C(O)CN1/N=C/c1ccc(-c2ccc([N+](=O)[O-])cc2)o1,4.7%,–
CCCCC(CC)COC(=O)c1ccccc1O (stereo not given),8.93%,–
OCC(CO)N[C@H]1C[C@](O)(CO)[C@@H](O)[C@H](O)[C@H]1O,9.63%,–
O=C(CCCN1CCN(c2ccccn2)CC1)c1ccc(F)cc1,-11.5%,–
CS(=O)(=O)c1ccc([C@@H](O)[C@@H](CF)NC(=O)C(Cl)Cl)cc1,1.8%,–
NC(N)=NCCC[C@H](N)C(=O)O,3.73% [at 4.81 µM],–
CC1=C(C/C=C(\C)CCC[C@H](C)CCC[C@H](C)CCCC(C)C)C(=O)c2ccccc2C1=O,7.06%,–
COc1ccc(Cl)cc1C(=O)NCCc1ccc(S(=O)(=O)NC(=O)NC2CCCCC2)cc1,9.53%,–
Cc1cccc(C)c1NC(=O)CN(CC(=O)O)CC(=O)O,7.54%,–
CC12CCC(CC1)C(C)(C)O2,20.6%,–
CC(C)(O)c1ccccc1CC[C@@H](SCC1(CC(=O)O)CC1)c1cccc(/C=C/c2ccc3ccc(Cl)cc3n2)c1,10.2%,–
CCCOC(=O)c1ccccc1,15.2%,–
